The values below come from PubChem BioAssay (NCATS).

Records with an inconclusive call do not appear. Unmarked numbers belong to inactive results. The source made the active and inactive calls. Calls come from the whole dose curve; as a rule, active = well fitted curve in the direction sought with a large enough effect; inconclusive = small, poorly fitted or top-dose-only effect, or another doubt; inactive = no such curve, though single readings can be large; an effect the other way counts as inactive or inconclusive.

Test [1] has as its target ATP-dependent 6-phosphofructokinase (Trypanosoma brucei brucei) (UniProt O15648). Kind of test: qHTS Assay to Find Inhibitors of T. brucei phosphofructokinase: hit validation (AID 492961).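 Note: luminescence reports ADP formed as PFK phosphorylates fructose-6-phosphate with ATP; % is set by controls: 0 for no effect and ±100 for the full control effect.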 A digest of the protocol:
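In this biochemical qHTS validation, titrated compounds were tested against 1.25 nM PFK with 0.1 mM ATP and 0.5 mM F6P. Percent activity came from controls lacking or containing enzyme.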

Test [2] in a line: qHTS profiling for inhibitors of Plasmodium falciparum proliferation (AID 504749).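 For activity, negative = inhibition: 0% = DMSO vehicle and full inhibition = artemisinin control.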 For all read-outs here: nearly all actives have a fitted effect of over 60% in size. Note: potency is the fitted concentration of half-maximal effect. Conditions: P. falciparum in erythrocytes, SYBR Green DNA, 72 h; for activity, negative = inhibition: at 28.7 µM (top of the series). A digest of the protocol:
(§1)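 Infected RBCs, 0.3% parasitemia/2.5% Hct final; cpd 72 h, 37 C, 5% CO2; lysis buffer with saponin/triton/SYBR Green I, o/n RT dark; FI 485/535; norm. to artemisinin (0.29 uM) and DMSO.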
For orientation: qHTS replaces the single test concentration by a dilution series.

The subject of another test is 3D7. The test is described as above. As to conditions: P. falciparum in erythrocytes, SYBR Green DNA, 72 h; series mostly up to 28.7 µM. A digest of the protocol: as §1
The subject of a further test is ATS189. Described as above. As to conditions: P. falciparum in erythrocytes, SYBR Green DNA, 72 h; series mostly up to 28.7 µM. A digest of the protocol: as §1
For the next test, the system named is CP185. The description is as above. As to conditions: P. falciparum in erythrocytes, SYBR Green DNA, 72 h; series mostly up to 28.7 µM. A digest of the protocol: as §1
A further test has as its system CP191. The test is described as above. As to conditions: P. falciparum in erythrocytes, SYBR Green DNA, 72 h; series mostly up to 28.7 µM. A digest of the protocol: as §1
A further test relates to CP192. The test is described as above. As to conditions: P. falciparum in erythrocytes, SYBR Green DNA, 72 h; series mostly up to 28.7 µM. A digest of the protocol:
as §1

A further test deals with CP194. The description is as above. Conditions: P. falciparum in erythrocytes, SYBR Green DNA, 72 h; series mostly up to 28.7 µM. A digest of the protocol:
as §1

The next test concerns CP211. Described as above. As to conditions: P. falciparum in erythrocytes, SYBR Green DNA, 72 h; series mostly up to 28.7 µM. A digest of the protocol: as §1
The next test relates to CP217. Described as above. As to conditions: P. falciparum in erythrocytes, SYBR Green DNA, 72 h; series mostly up to 28.7 µM. A digest of the protocol:
as §1

A further test concerns CP238. The test is described as above. As to conditions: P. falciparum in erythrocytes, SYBR Green DNA, 72 h; series mostly up to 28.7 µM. A digest of the protocol:
as §1

The next test relates to CP252. The test is described as above. As to conditions: P. falciparum in erythrocytes, SYBR Green DNA, 72 h; series mostly up to 28.7 µM. A digest of the protocol: as §1
For a further test, the system named is CP262. The description is as above. As to conditions: P. falciparum in erythrocytes, SYBR Green DNA, 72 h; series mostly up to 28.7 µM. A digest of the protocol:
as §1

The next test has as its system CP265. Described as above. Conditions: P. falciparum in erythrocytes, SYBR Green DNA, 72 h; series mostly up to 28.7 µM. A digest of the protocol:
as §1

Another test concerns CP269. Described as above. Conditions: P. falciparum in erythrocytes, SYBR Green DNA, 72 h; series mostly up to 28.7 µM. A digest of the protocol: as §1
A further test concerns CP286. Described as above. As to conditions: P. falciparum in erythrocytes, SYBR Green DNA, 72 h; series mostly up to 28.7 µM. A digest of the protocol:
as §1

Another test deals with CP329. The description is as above. As to conditions: P. falciparum in erythrocytes, SYBR Green DNA, 72 h; series mostly up to 28.7 µM. A digest of the protocol: as §1
For the next test, the system named is Dd2. Described as above. As to conditions: P. falciparum in erythrocytes, SYBR Green DNA, 72 h; series mostly up to 28.7 µM. A digest of the protocol: as §1
For the next test, the system named is ECU. The description is as above. As to conditions: P. falciparum in erythrocytes, SYBR Green DNA, 72 h; series mostly up to 28.7 µM. A digest of the protocol: as §1
For the next test, the system named is FAB9. The test is described as above. Conditions: P. falciparum in erythrocytes, SYBR Green DNA, 72 h; series mostly up to 28.7 µM. A digest of the protocol:
as §1

ATP-dependent 6-phosphofructokinase (Trypanosoma brucei brucei), sequence (O15648 whole entry, looked up): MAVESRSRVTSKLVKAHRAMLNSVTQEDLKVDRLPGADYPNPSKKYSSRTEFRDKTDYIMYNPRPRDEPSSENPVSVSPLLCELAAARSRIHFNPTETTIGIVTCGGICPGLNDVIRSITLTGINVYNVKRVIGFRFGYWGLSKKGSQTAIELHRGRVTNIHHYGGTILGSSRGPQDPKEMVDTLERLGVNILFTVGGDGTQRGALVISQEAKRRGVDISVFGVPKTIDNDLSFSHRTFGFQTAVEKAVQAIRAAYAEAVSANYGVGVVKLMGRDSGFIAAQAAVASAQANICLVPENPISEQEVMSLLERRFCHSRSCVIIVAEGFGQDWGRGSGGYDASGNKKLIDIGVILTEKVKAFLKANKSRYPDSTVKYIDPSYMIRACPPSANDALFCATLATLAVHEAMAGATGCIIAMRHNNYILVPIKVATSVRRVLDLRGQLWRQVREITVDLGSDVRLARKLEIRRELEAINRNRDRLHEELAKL

With `CC1C(=O)C(=O)C=CN1C` (stereo not given), the Potency result (in test [1]; in the test with 3D7; in the test with ATS189; in the test with CP185; in the test with CP191; in the test on CP192) was “inactive” throughout. Further, the Potency result in the test with CP194, with CP211, in the test with CP217, in the test with CP238, with CP252 and in the test with CP262 was “inactive” each time. The Potency result with CP265, in the test with CP269, in the test on CP286, with CP329, in the test on Dd2 and in the test with ECU was “inactive” each time. Besides, the Potency result in the test on FAB9 was “inactive”. The activity, negative = inhibition was 3.53% in test [2] (parasite line A) and 9.14% in [2] (parasite line B).
`NC(=O)OC[C@@H]1[C@H](NC(=O)/C(=N/OCC(=O)O)c2csc(N)n2)C(=O)N1S(=O)(=O)O`: the Potency entry (in test [1]; in the test on 3D7; in the test on ATS189; with CP185; in the test with CP191; in the test on CP192) was “inactive” each time. The Potency result with CP194, in the test with CP211, with CP217, in the test with CP238, in the test on CP252 and in the test with CP262 was “inactive” each time. Further, the Potency result in the test on CP265, in the test on CP269, in the test with CP286, in the test on CP329, in the test on Dd2 and in the test with ECU was “inactive” each time. In addition, the activity, negative = inhibition in test [2] (parasite line A) was -1.72%; in test [2] (parasite line B), 1.04%. The Potency in the test on FAB9 is 0.1 µM (active).
As for `Nc1ncn(C2C[C@H](O)[C@@H](CO)O2)c(=O)n1` (stereo not given in full), the Potency entry (in [1]; with 3D7; in the test on ATS189; in the test with CP185; with CP191; in the test with CP192) was “inactive” in each case. Moreover, the Potency result in the test with CP194, in the test on CP211, with CP217, with CP238, in the test on CP252 and in the test on CP262 was “inactive” in each case. In addition, the Potency result in the test on CP265, in the test with CP269, in the test on CP286, in the test on CP329, with Dd2 and in the test on ECU was “inactive” in each case. In addition, the Potency result in the test on FAB9 is “inactive”. Moreover, the results for the activity, negative = inhibition in test [2] (parasite line A) and in [2] (parasite line B) were 2.14% and -13.9%, respectively.
As to `O=C(O)C(O)c1ccccc1` (stereo not given), the Potency entry (in test [1]; with 3D7; with ATS189; in the test with CP185; with CP191; in the test on CP192) was “inactive” in each case. Moreover, the Potency entry in the test with CP194, in the test on CP211, in the test with CP217, in the test with CP238, in the test on CP252 and in the test on CP262 was “inactive” in each case. Also, the Potency entry with CP265, with CP269, in the test with CP286, with CP329, in the test on Dd2 and with ECU was “inactive” each time. The Potency entry in the test with FAB9 was “inactive”. Besides, the figures for the activity, negative = inhibition in test [2] (parasite line A) and in test [2] (parasite line B) were 2.53% and 10.7%, respectively.
Take `CCN(CC)CC(=O)Nc1c(C)cc(C)cc1C`: the Potency entry (in test [1]; in the test on 3D7; in the test with ATS189; with CP185; in the test on CP191; in the test with CP192) was “inactive” throughout. The Potency result in the test on CP194, in the test on CP211, with CP217, with CP238, in the test on CP252 and in the test with CP262 was “inactive” each time. For the same compound, the Potency entry with CP265, in the test on CP269, with CP286, in the test on CP329, with Dd2 and with ECU was “inactive” throughout. The Potency entry in the test on FAB9 is “inactive”. The activity, negative = inhibition was 2.56% in test [2] (parasite line A) and 6.57% in [2] (parasite line B).
Regarding `CO[C@H]1C[C@@H]2CC[C@@H](C)[C@@](O)(O2)C(=O)C(=O)N2CCCC[C@H]2C(=O)O[C@H]([C@H](C)C[C@@H]2CC[C@@H](O)[C@H](OC)C2)CC(=O)[C@H](C)/C=C(\C)[C@@H](O)[C@@H](OC)C(=O)[C@H](C)C[C@H](C)/C=C/C=C/C=C/1C`, the Potency entry in test [1] is “inactive”. The Potency in test [2] (parasite line A) was 3.55 µM (active); in [2] (parasite line B) it was 1.78 µM (active); with 3D7, 2.82 µM (active); with ATS189 it was 3.55 µM (active); in the test on CP185, 5.62 µM (active); in the test with CP191, 2.24 µM (active). For the same compound, the Potency is 4.78 µM (active) in the test with CP192; 3.38 µM (active) in the test with CP194; 4.26 µM (active) in the test on CP211; 3.16 µM (active) in the test on CP217; 3.98 µM (active) in the test with CP238; 2.82 µM (active) in the test on CP252. The Potency is 4.78 µM (active) in the test on CP262; 3.16 µM (active) in the test with CP265; 4.26 µM (active) in the test on CP269; 5.01 µM (active) with CP286; 4.26 µM (active) with CP329; 2.82 µM (active) in the test with Dd2. Further, in the test on ECU, the Potency was 2.51 µM (active).
